CHX counter: counter-screen hit for Shiga toxin inhibitors, cycloheximide | max response, % | cell reporter, cycloheximide protein synthesis inhibition counterscreen | 12% of 300,000 active; in the data active = max response mostly above about 13%, no sharp cut-off; inactive = mostly below about 14%; note: read at 38.3 µM for the half of the compounds with a filed dose
NS1 inh: blocks influenza NS1 protein function; AID 2326; 0.4% of 270,000 active; Potency, µM (titrated, usually from 46.1 µM); note: actives are rising curves; nearly all actives have a fitted effect of over 50% in size
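Compounds were scored for reversing the slow growth caused by influenza A NS1 in S. cerevisiae, measured by optical density at 600 nm. Assay medium contained 2% galactose at pH 6.0; NS1-free yeast of the same strain were the positive control.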
SARS PLpro yeast: blocks SARS-CoV papain-like protease in a yeast assay. S. cerevisiae expressing SARS-CoV PLpro, growth rescue. 0.19% of 330,000 active. Potency, µM (top dose mostly 32.9 µM), most hits filed as activators. AID 485353; note: nearly all actives have a fitted effect of over 55% in size
Pf growth 48h: inhibits P. falciparum growth in the first generation, 48 h. P. falciparum luciferase growth in erythrocytes, 48 h. Potency, µM (doses to about 28.7 µM), actives largely listed as inhibitors. 5.9% of 310,000 active; active = well fitted inhibition curve with a large enough effect; inconclusive = small, poorly fitted or top-dose-only effect, or another doubt; inactive = no such curve, though single readings can be large or run the other way
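Read-out is firefly luciferase luminescence from an integrated reporter in P. falciparum, so falling signal marks reduced parasite growth. Infected erythrocytes were at 2% hematocrit and 0.1% parasitemia (final) in Albumax-supplemented RPMI 1640.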
Shiga toxin inh: inhibitors of Shiga toxin in Vero cells. Vero cells, Shiga toxin protein synthesis inhibition reporter. inhibition, % at 38.7 µM. 9.2% of 290,000 active; in the data active = inhibition mostly above about 28%, no sharp cut-off; inactive = mostly below about 43%
Pf growth 96h: P. falciparum growth inhibition at 96 hours. 6.9% of 320,000 active. Potency, µM (top dose mostly 28.7 µM), actives largely listed as inhibitors. AID 504834. P. falciparum luciferase reporter growth, 96 h; active = well fitted inhibition curve with a large enough effect; inconclusive = small, poorly fitted or top-dose-only effect, or another doubt; inactive = no such curve, though single readings can be large or run the other way
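Delayed-death screen, second-generation endpoint: infected erythrocytes, 2% hematocrit, 0.05% parasitemia final; 96 hours at 37 C, 5% CO2; luciferase detection reagent; luminescence decrease equals reduced growth.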
Of the large screens only hits and unclear results are named; the others gave an inactive call. Rows were chosen to be rich in hits. Some 21% of all compounds tested hit in one or more screens of this group. Unless noted, calls come from the whole dose curve.

COc1ccc(C(=O)NCCSC2CCCCC2)cc1	CHX counter 42, Shiga toxin inh 80
Cc1nn(-c2ccccc2)c(Cl)c1C1C(C#N)=C(N)Oc2c1c(C)nn2-c1ccccc1 (stereo not drawn)	Pf growth 48h 10µM, Pf growth 96h 10µM
O=C(CCSCCc1ccccn1)Nc1c(F)c(F)c(F)c(F)c1F	none
COc1ccc(C)cc1NC(=O)c1nn(-c2ccccc2)cc1OC	Pf growth 96h 2.94µM
COc1ccccc1C(=O)COC(=O)c1cccc(S(=O)(=O)N2CCCC2)c1	none
Cc1cccc(CCNC(=O)CC2C(=O)NCCN2CC2CCCCC2)n1 (stereo not drawn)	Pf growth 48h inconclusive, Pf growth 96h inconclusive
CCNC(=O)CC1C(=O)N(c2cccc(C)c2)C(=O)N1CCC(C)C (stereo not drawn)	none
CC1CC(CC(=O)NC(=S)Nc2ccccc2Cl)C(=O)O1 (stereo not drawn)	Pf growth 96h inconclusive
COc1ccc(/C=C2\OC(=S)N(C)C2=O)cc1	CHX counter 11, Pf growth 96h inconclusive
O=C(Nc1nc2ccccc2s1)C1=NN(c2ccccc2)C(=O)CC1	CHX counter 20, Shiga toxin inh active
COc1cccc(C2CC(c3ccc(F)cc3)Nc3nc(N)nn32)c1 (stereo not drawn)	none
CCC(C)(C)NC(=O)C(c1cccc(OC)c1OC)N(C(=O)CCC(=O)Nc1cc(C)on1)C(C)C (stereo not drawn)	Pf growth 96h inconclusive
Cc1ccc(NC(=O)c2ccc3nc[nH]c3c2)cc1C	CHX counter 45.5, Shiga toxin inh 74.1
CCOC(=O)c1ccc(N/C=C2\CCCCC2=O)cc1	CHX counter 25.0, Shiga toxin inh 48.4 (no result: Pf growth 48h, Pf growth 96h)
Cc1nc2sccn2c(=O)c1S(=O)(=O)NCC(C)c1ccccc1 (stereo not drawn)	Pf growth 96h inconclusive
Cc1onc(-c2ccccc2Cl)c1C(=O)N1CCN(Cc2ccc3c(c2)OCO3)CC1	Pf growth 96h 13.1µM
CCN(CC(=O)Nc1c(F)cccc1F)C(=O)C1CC1C (stereo not drawn)	none (no result: CHX counter, NS1 inh, Shiga toxin inh)
COc1ccc(-c2cc(C(=O)N3CC(C)CC(C)C3)c3ccccc3n2)cc1OC (stereo not drawn)	Pf growth 48h inconclusive, Pf growth 96h 10.4µM (no result: CHX counter, NS1 inh, Shiga toxin inh)
CCOc1ccccc1C(=O)Nc1nnc(C(C)C)s1	none (no result: Pf growth 48h)
O=C(CSc1ncnc2sccc12)NCc1ccc2c(c1)OCO2	Pf growth 48h inconclusive, Pf growth 96h inconclusive (no result: CHX counter, NS1 inh, Shiga toxin inh)
COc1cc(C2/C(=C(/O)c3ccc(OCC(C)C)cc3)C(=O)C(=O)N2CCN(C)C)ccc1O (stereo not drawn)	NS1 inh inconclusive, Pf growth 96h 12µM
O=C(CN1CCN(c2ccccc2)CC1)N/N=C/c1cccc(F)c1	none
CN(Cc1ccccc1)C(=O)[C@H](Cc1ccc2ccccc2c1)NC(=O)[C@@H]1CCCN1C(=O)Nc1ccccc1[N+](=O)[O-]	none (no result: NS1 inh, SARS PLpro yeast, Pf growth 48h, Pf growth 96h)
CC(Cc1ccco1)NC(=O)c1ccc(C(F)(F)F)cc1 (stereo not drawn)	CHX counter 43.4, Shiga toxin inh active
Cc1cccn2c(=O)c(/C=C(\C#N)C(=O)NCc3ccco3)c(N3CCCCCC3)nc12	Pf growth 48h inconclusive, Pf growth 96h inconclusive
O=C1c2ccccc2C(=O)N1n1cccc1	none
CC[C@H](C)[C@H](NC(=O)[C@H](N)Cc1ccc(O)cc1)C(=O)N[C@@H](CC(N)=O)C(=O)N[C@@H](CC(C)C)C(=O)N[C@H](C(=O)N[C@@H](C(=O)N[C@@H](CCCN=C(N)N)C(=O)N[C@@H](CCC(N)=O)C(=O)N[C@@H](CCCN=C(N)N)C(=O)N[C@H](Cc1ccc(O)cc1)C(N)=O)[C@@H](C)O)[C@@H](C)CC	none (no result: NS1 inh, SARS PLpro yeast, Pf growth 48h, Pf growth 96h)
Cc1ccc(Nc2nc(N)nc(CSc3ncccn3)n2)cc1	CHX counter 28.9, Shiga toxin inh 67.6 (no result: Pf growth 48h)
Cc1ccc2scc(N3CCN(C)CC3)c(=O)c2c1	CHX counter 48, Shiga toxin inh 83 (no result: NS1 inh, SARS PLpro yeast, Pf growth 48h, Pf growth 96h)
Cc1ccc(S(=O)(=O)N2CCN(C(=O)COC(=O)c3ccc(Cl)nc3)CC2)c(C)c1	none (no result: CHX counter, NS1 inh, Shiga toxin inh)
COc1ccc(NC(=O)CSc2nnc(C3CC3)n2-c2ccccc2)cc1	Pf growth 48h inconclusive, Pf growth 96h inconclusive
N/C(=N\OC(=O)CCC1CCCC1)c1ccc(Br)cc1	Pf growth 48h inconclusive, Pf growth 96h inconclusive
COC(=O)c1ccc(N2C(=O)Nc3ccccc3N2O)cc1	none
O=C(NC1CCCCC1)C(c1cccs1)N(C(=O)c1ccco1)c1ccc2c(c1)OCCO2 (stereo not drawn)	CHX counter 24.3, Pf growth 48h inconclusive, Shiga toxin inh 10.3
Cc1ccc(C(C)C)c(OCc2ccc(C(=O)N/N=C/c3ccc(O)cc3O)cc2)c1	SARS PLpro yeast 3.16µM, Pf growth 48h 2.62µM, Pf growth 96h inconclusive
O=C(CCSc1ccccc1)N1CCOCC1	CHX counter 35, Shiga toxin inh 80, Pf growth 96h inconclusive
O=C(C[n+]1ccccc1)Nc1ccccc1Br	CHX counter 24, Shiga toxin inh 53
COCCn1c(SC(C)C(=O)NCC2CCCO2)nc2sc3c(c2c1=O)CCC3 (stereo not drawn)	Pf growth 48h inconclusive, Pf growth 96h 8.3µM (no result: CHX counter, NS1 inh, Shiga toxin inh)
O=C(CN1C2=NCCCN2c2ccccc21)c1ccc([N+](=O)[O-])cc1	Pf growth 48h 1.85µM, Pf growth 96h inconclusive

Source: PubChem
